Experimental findings from PubChem BioAssay (NCI) are described below.

Structures are written as SMILES. The panel holds about 83,000 compounds, 20% with a hit somewhere; the sample as a whole holds those more often.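 For each line, cells grew in 96-well plates with the test compound present at a single concentration for 48 hours.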 A number with no mark means an inactive call. The source made the active and inactive calls. Rule for the calls: active = growth percent below 10; inactive = the rest.

Some test systems named below: NCI-H23 lung; NCI-H226 lung; NCI-H322M lung; HOP-62 NSCLC; NCI-H460 lung; HOP-92 NSCLC; NCI-H522 lung; A549/ATCC NSCLC; 786-0 renal; COLO 205 colon; DU-145 prostate; K-562 leukemia; MALME-3M melanoma; MDA-MB-231 breast; RXF 393 renal; SF-268 CNS; SF-295 CNS; SF-539 CNS; UACC-257 melanoma; M14 melanoma.
What all share (test): NCI-60 one-dose screen, 48 h (100 = growth as untreated, 0 = no growth, -100 = all killed)
Common to all, as to settings: 10 µM unless noted

`CC(C)(C)[C@H](OCc1cn([C@H]2C[C@@H](O)[C@@H](CO)O2)c(=O)[nH]c1=O)c1ccc(C#Cc2ccccc2)cc1[N+](=O)[O-]`: the growth in the experiment with NCI-H23 lung is 90.2%; in the experiment on NCI-H226 lung, 99.3%; in the experiment with NCI-H322M lung it was 47.6%; in the experiment with HOP-62 NSCLC it was 86%; with NCI-H460 lung, 10.1%; in the experiment with HOP-92 NSCLC, 58.1%. Besides, the growth was 45% in the experiment on NCI-H522 lung; 46.5% in the experiment on A549/ATCC NSCLC; 27.8% in the experiment with 786-0 renal; 79.1% with COLO 205 colon; 86.4% in the experiment on DU-145 prostate; 60.5% with K-562 leukemia. For the same molecule, the growth was 84% in the experiment with MALME-3M melanoma; 91.7% in the experiment on MDA-MB-231 breast; 47.2% with RXF 393 renal; 81.5% in the experiment on SF-268 CNS; 82% in the experiment on SF-295 CNS; 97.1% in the experiment on SF-539 CNS. The figures for the growth in the experiment with UACC-257 melanoma and in the experiment with M14 melanoma were 83.5% and 45.1%, respectively.

Take `COc1ccccc1/C=C/C1=C(C)CCC(c2ccccc2OC)C1C` (stereo not given): the growth was 26.8% in the experiment on NCI-H23 lung; 45.8% in the experiment on NCI-H226 lung; 33.4% in the experiment with NCI-H322M lung; 17.3% in the experiment with HOP-62 NSCLC; 3.73% (active) in the experiment with NCI-H460 lung; -35% (active) with HOP-92 NSCLC. The growth in the experiment with NCI-H522 lung is -45% (active); with A549/ATCC NSCLC, 21.2%; in the experiment with 786-0 renal, 12%; with COLO 205 colon it was -45.3% (active); in the experiment on DU-145 prostate, -8.51% (active); in the experiment on K-562 leukemia, 18.2%. For the same molecule, the growth is 80.9% in the experiment on MALME-3M melanoma; 17.2% in the experiment on MDA-MB-231 breast; 28.5% in the experiment with RXF 393 renal; 16.3% in the experiment on SF-268 CNS; -45.9% (active) with SF-295 CNS; 0.327% (active) in the experiment with SF-539 CNS. The growth in the experiment with UACC-257 melanoma is 57.9%; with M14 melanoma it was -10.7% (active).

In the case of `Cn1cc(-c2csc(-c3cn(CCO)c4ccc(F)cc34)n2)c2cccnc21`, the growth in the experiment with NCI-H23 lung is 74.1%; in the experiment on NCI-H226 lung, 76%; with NCI-H322M lung, 79.1%; with HOP-62 NSCLC it was 52.6%; with NCI-H460 lung, 27%; in the experiment with HOP-92 NSCLC it was 64.8%. Moreover, the growth was 10% in the experiment with NCI-H522 lung; 49.8% in the experiment with A549/ATCC NSCLC; 73.3% with 786-0 renal; 46% in the experiment on COLO 205 colon; 95.4% with DU-145 prostate; 18.1% with K-562 leukemia. Also, the growth is 72.8% with MALME-3M melanoma; 57.9% with MDA-MB-231 breast; 69.7% with RXF 393 renal; 77.6% in the experiment with SF-268 CNS; 52.3% with SF-295 CNS; 69.9% in the experiment with SF-539 CNS. For the same molecule, the growth in the experiment with UACC-257 melanoma is 77.4%; in the experiment on M14 melanoma it was 35.7%.

Take `CCCCC1=C(Br)C(=O)c2ncccc2C1=O`: the growth in the experiment with NCI-H23 lung is 95%; in the experiment on NCI-H226 lung, 97.8%; with NCI-H322M lung, 100%; with HOP-62 NSCLC, 91.3%; in the experiment on NCI-H460 lung, 105%; in the experiment with HOP-92 NSCLC it was 46.2%. The growth is 74.3% in the experiment with NCI-H522 lung; 94.8% in the experiment on A549/ATCC NSCLC; 93.3% in the experiment with 786-0 renal; -6.16% (active) in the experiment on COLO 205 colon; 103% in the experiment with DU-145 prostate; 30.2% in the experiment with K-562 leukemia. Besides, the growth in the experiment with MALME-3M melanoma was 101%; with MDA-MB-231 breast, 77.6%; in the experiment with RXF 393 renal, 98.3%; in the experiment with SF-268 CNS, 95.5%; in the experiment on SF-295 CNS, 106%; in the experiment with SF-539 CNS it was 94.5%. Also, the growth with UACC-257 melanoma was 92.6%; with M14 melanoma it was 98.2%.

For the molecule `O=C(O)c1cc2ccccc2s1`, the growth is 101% in the experiment with NCI-H23 lung; 98.2% in the experiment on NCI-H226 lung; 110% in the experiment with NCI-H322M lung; 96.9% in the experiment on HOP-62 NSCLC; 104% with NCI-H460 lung; 90% in the experiment with HOP-92 NSCLC. Also, the growth with NCI-H522 lung was 107%; in the experiment on A549/ATCC NSCLC it was 104%; with 786-0 renal, 106%; in the experiment with COLO 205 colon, 113%; in the experiment on DU-145 prostate, 124%; in the experiment on K-562 leukemia, 107%. Besides, the growth in the experiment on MALME-3M melanoma is 130%; in the experiment with MDA-MB-231 breast, 104%; in the experiment with RXF 393 renal it was 110%; with SF-268 CNS it was 107%; with SF-295 CNS it was 97.8%; in the experiment with SF-539 CNS it was 101%. Also, the growth in the experiment with UACC-257 melanoma is 105%; in the experiment with M14 melanoma it was 110%.

Regarding `Cc1cc([N+](=O)[O-])ccc1NC(=O)c1ccc2c(c1)nc(-c1ccccc1)n2C1CCCCC1`, the growth was 91.5% with NCI-H23 lung; 93% with NCI-H226 lung; 80% in the experiment with NCI-H322M lung; 91.8% with HOP-62 NSCLC; 87.3% in the experiment with NCI-H460 lung; 117% with HOP-92 NSCLC. The growth in the experiment with NCI-H522 lung is 63.1%; with A549/ATCC NSCLC, 78.8%; in the experiment on 786-0 renal, 86.7%; in the experiment with COLO 205 colon, 73.2%; with DU-145 prostate, 105%; in the experiment on K-562 leukemia it was 49.9%. For the same molecule, the growth is 80.4% in the experiment on MALME-3M melanoma; 84.4% in the experiment with MDA-MB-231 breast; 96.5% in the experiment with RXF 393 renal; 77.1% in the experiment on SF-268 CNS; 80.5% in the experiment on SF-295 CNS; 92.2% in the experiment with SF-539 CNS. Further, the growth in the experiment on UACC-257 melanoma is 92.4%; in the experiment on M14 melanoma, 74.9%.

As to `CCCCCCCCCCCCCC[n+]1ccc2c(C)c3c(c(C)c2c1)c1cc(O)ccc1n3CC`, the growth with NCI-H23 lung is -64% (active); in the experiment with NCI-H226 lung it was -40.5% (active); in the experiment on NCI-H322M lung, -62% (active); in the experiment with HOP-62 NSCLC, -57.1% (active); in the experiment on NCI-H460 lung, -67.7% (active); with HOP-92 NSCLC it was -84.4% (active). Moreover, the growth with NCI-H522 lung was -42.9% (active); in the experiment with A549/ATCC NSCLC, 7.99% (active); with 786-0 renal it was -73.4% (active); in the experiment on COLO 205 colon, -69.9% (active); in the experiment with DU-145 prostate it was -93.4% (active); in the experiment on K-562 leukemia, -55.7% (active). The growth is -84.7% (active) with MALME-3M melanoma; -74.6% (active) in the experiment with MDA-MB-231 breast; -63.3% (active) in the experiment with RXF 393 renal; -82.7% (active) with SF-268 CNS; -54.3% (active) with SF-295 CNS; -83.9% (active) in the experiment on SF-539 CNS. Also, the growth with UACC-257 melanoma was -69.3% (active); in the experiment on M14 melanoma, -86.7% (active).
